The nature of assay [1]: Human pregnane X receptor (PXR) small molecule agonists, qHTS cell viability counter screen (AID 1346977). Note: nearly all actives have a fitted effect of over 50% in size. The gist of the method: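 Fluorescence read-out (CellTiter-Fluor) of viability in PXR-Luc HepG2 cells, multiplexed with the luciferase agonist read. Compounds in DMSO added after 5hr plating; 24hr total exposure at 37C, 5% CO2.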
A general note: In qHTS, concentration-response curves come from the screen itself.

Assay [2] can be described thus: Caspase-3/7 induction in HepG2 cells by small molecules, qHTS assay (AID 1346978). Note: nearly all actives have a fitted effect of over 15% in size. The gist of the method:
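Wild-type HepG2 cells (2,000/well) were settled 5 h at 37 C, 5% CO2, then exposed to compounds in DMSO for 17 h. Caspase-3/7 activity was read by luminescence 30 min after adding Caspase-Glo 3/7 reagent at room temperature.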

Assay [3] in a line: Caspase-3/7 induction in CHO-K1 cells by small molecules, qHTS cell viability counter screen (AID 1346979). Note: nearly all actives have a fitted effect of over 35% in size. The gist of the method: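 CHO-K1 wt, 1,500 cells/well; 5hr pre-incubation 37C/5% CO2; compound pin transfer (DMSO); 16hr exposure; CellTiter-Fluor added, 1hr, fluorescence read.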
Assay [4] in a line: Caspase-3/7 induction in CHO-K1 cells by small molecules, qHTS assay (AID 1346980). Note: nearly all actives have a fitted effect of over 15% in size. The gist of the method:
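Wild-type cells were seeded at 1,500 per well and settled 5 hr at 37 C, 5% CO2, then exposed to DMSO-dissolved compounds for 17 hr. Caspase-Glo 3/7 reagent was added, and luminescence was read after 30min at room temperature.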

Assay [5] in a line: Caspase-3/7 induction in HepG2 cells by small molecules, qHTS cell viability counter screen (AID 1346981). Note: series mostly up to about 92 µM; nearly all actives have a fitted effect of over 30% in size. The gist of the method:
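Fluorescence read-out of live-cell protease activity (CellTiter-Fluor) after 1 hr with reagent. This was measured in the same wells as the caspase-3/7 luminescence, on HepG2 cells exposed to DMSO-dissolved compounds for 16 hr at 37 C.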

Assay [6] concerns the target Nuclear receptor subfamily 1 group I member 2 (Homo sapiens) (UniProt O75469). The experiment in a line: Human pregnane X receptor (PXR) small molecule agonists, qHTS assay (AID 1346982). Note: nearly all actives have a fitted effect of over 35% in size. The method in brief: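 HepG2 PXR-Luc reporter line, 5% charcoal-stripped FBS; 5 hr pre-incubation, compound (DMSO) 24 hr at 37 C/5% CO2; ONE-Glo 30 min RT; luminescence read-out.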

The target of assay [7] is Cytochrome P450 2D6 (Homo sapiens) (UniProt P10635). The experiment in a line: Cytochrome P450 Family 2 Subfamily D Member 6 (CYP2D6) small molecule antagonists: luciferase reporter qHTS assay (AID 1671196). Note: series mostly up to about 120 µM; nearly all actives have a fitted effect of over 50% in size. The gist of the method:
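Luminogenic proluciferin substrate, CYP2D6 enzyme; 10 min RT preincubation with compound, NADPH regeneration system added, 1 h RT. Stop/detection reagent, 20 min RT, luminescence read (RLU). Signal proportional to CYP activity.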

In assay [8] the target is Cytochrome P450 2C9 (Homo sapiens) (UniProt P11712). Put plainly: Cytochrome P450 Family 2 Subfamily C Member 9 (CYP2C9) small molecule antagonists: luciferase reporter qHTS assay (AID 1671198). Note: series mostly up to about 120 µM; nearly all actives have a fitted effect of over 50% in size. The method in brief: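 CYP2C9 activity was measured with a P450-Glo proluciferin substrate. Enzyme–substrate mix was held with compound for 10 min at room temperature, then NADPH regeneration solution was added for 1 h at 37C. Luciferin product was read as luminescence.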

In assay [9] the target is Cytochrome P450 1A2 (Homo sapiens) (UniProt P05177). The experiment in a line: Cytochrome P450 Family 1 Subfamily A Member 2 (CYP1A2) small molecule antagonists: luciferase reporter qHTS assay (AID 1671199). Note: nearly all actives have a fitted effect of over 50% in size. Note: potency is the fitted concentration of half-maximal effect. The gist of the method:
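Luminescence readout (relative luminescence units) after luciferin detection reagent, 20 min RT. Preceded by 1 h room-temperature CYP1A2 reaction with NADPH regeneration solution following 10 min compound preincubation with enzyme and proluciferin substrate. Furafylline positive control.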
A general note: In a reporter assay the amount or activity of a reporter protein is the signal.

Assay [10] has as its target Voltage-gated inwardly rectifying potassium channel KCNH2 (Homo sapiens) (UniProt Q12809). The experiment in a line: Human Ether-a-go-go-Related Gene (hERG) channel small molecule antagonists: fluorescence cell-based qHTS assay (AID 1671200). The method in brief:
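Read-out: thallium influx as a surrogate for potassium, tracked as fluorescence (480 nm ex/540 nm em) every second for 2 min after Stimulus Buffer addition in dye-loaded hERG-U2OS cells.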
A general note: hERG is a cardiac potassium channel; its block is linked to QT prolongation.

The target of assay [11] is Thyrotropin-releasing hormone receptor (Homo sapiens) (UniProt P34981). Put plainly: qHTS assay to identify small molecule antagonists of the thyrotropin-releasing hormone receptor (TRHR) signaling pathway (AID 1346877; active = well fitted inhibition curve with a large enough effect in the repeat runs, not every such curve was filed as active; note: series mostly up to about 51 µM). The method in brief:
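HEK293/TRHR cells, 18 h, 37 °C; Ca2+ dye 2 h; cpd 5 min RT; TRH 1 nM final; fluorescence read 3 min, 1 s intervals; 15 concs, triplicate.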

Assay [12] has the same target. The experiment in a line: qHTS assay to identify small molecule agonists of the thyrotropin-releasing hormone receptor (TRHR) signaling pathway (AID 1346891; calls by dose curve;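 note: HEK293 cells expressing TRHR with calcium dye readout; series mostly up to about 58 µM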). The gist of the method:
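HEK293/TRHR cells, 1500 per well, 18 h 37 °C; Ca dye 2 h 37 °C; pin-tool compound addition (agonist mode); kinetic fluorescence 3 min, 1 s reads; 15 concentrations, triplicate.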

Assay [13] addresses Cytochrome P450 2C19 (Homo sapiens) (UniProt P33261). Put plainly: Cytochrome P450 Family 2 Subfamily C Member 19 (CYP2C19) small molecule antagonists: luciferase reporter qHTS assay (AID 1671197). Note: series mostly up to about 120 µM; nearly all actives have a fitted effect of over 65% in size. The gist of the method:
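CYP2C19 P450-Glo, 1536-well qHTS. Cpd + enzyme/proluciferin substrate 10 min RT; + NADPH regen, 37C 1 h; stop with luciferin detection reagent, 20 min RT, luminescence (RLU). Pos ctrl ketoconazole.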

For assay [14], the target named is Cytochrome P450 3A4 (Homo sapiens) (UniProt P08684). Put plainly: Cytochrome P450 Family 3 Subfamily A Member 4 (CYP3A4) small molecule antagonists: luciferase reporter qHTS assay (AID 1671201). The method in brief:
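Luminescent readout (RLU) proportional to CYP3A4 activity, from luciferin generated off a proluciferin substrate. Enzyme–substrate mix plus compound 10 min at room temp, NADPH regeneration 1 h, detection reagent 20 min.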

The target of assay [15] is Nuclear receptor subfamily 1 group I member 2 (Rattus norvegicus) (UniProt Q9R1A7). Put plainly: Rat pregnane X receptor (rPXR) activation by small molecules, qHTS assay (AID 1346983). Note: nearly all actives have a fitted effect of over 20% in size. The following applies: rPXR luciferase reporter cells, One-Glo luminescence, 24 h; max activation: stronger effect = higher value. The gist of the method: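 Cell-based rPXR luciferase reporter assay, 2,000 cells per well, rested 5hr at 37 C before compound addition in DMSO, then 24 hr at 37 C. One-Glo reagent was added and luminescence read after 30 min at room temperature.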

The target in assay [16] is Nuclear receptor subfamily 1 group I member 2 (Homo sapiens) (UniProt O75469). Put plainly: CYP3A4 induction through human pregnane X receptor (PXR) by small molecules, qHTS assay (AID 1346984). Note: nearly all actives have a fitted effect of over 40% in size. The method in brief: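 HepG2-derived DPX-2 line carrying PXR plus a CYP3A4-promoter luciferase reporter; cells plated 5 hr, compound-exposed 24 hr at 37C. CYP3A4 activity probed with 3uM (final) Luciferin-IPA for 3hr, then luciferase read after One-Glo.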

Assay [17] shares this target. The experiment in a line: Human pregnane X receptor (PXR) activation by small molecules, qHTS assay (AID 1346985). Note: nearly all actives have a fitted effect of over 40% in size. The method in brief: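 DPX-2 cells (HepG2 co-transfected with a PXR response element and a CYP3A4-promoter luciferase construct) were seeded at 2,000 per well, rested 5 hr at 37C, then exposed to DMSO-dissolved compounds for 24 hr. Activation was read as luciferase luminescence.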

Unmarked numbers belong to inactive results. Results filed as inconclusive are left out. Calls of active or inactive are those of the source. Unless noted, calls come from the whole dose curve; as a rule, active = well fitted curve in the direction sought with a large enough effect in the repeat runs; inconclusive = weak or mixed curves; inactive = no such curve, though single readings can be large; an effect the other way counts as inactive or inconclusive.
% is set by controls: 0 for no effect and ±100 for the full control effect.

Sequence of Nuclear receptor subfamily 1 group I member 2 (Homo sapiens) (O75469 whole entry, looked up): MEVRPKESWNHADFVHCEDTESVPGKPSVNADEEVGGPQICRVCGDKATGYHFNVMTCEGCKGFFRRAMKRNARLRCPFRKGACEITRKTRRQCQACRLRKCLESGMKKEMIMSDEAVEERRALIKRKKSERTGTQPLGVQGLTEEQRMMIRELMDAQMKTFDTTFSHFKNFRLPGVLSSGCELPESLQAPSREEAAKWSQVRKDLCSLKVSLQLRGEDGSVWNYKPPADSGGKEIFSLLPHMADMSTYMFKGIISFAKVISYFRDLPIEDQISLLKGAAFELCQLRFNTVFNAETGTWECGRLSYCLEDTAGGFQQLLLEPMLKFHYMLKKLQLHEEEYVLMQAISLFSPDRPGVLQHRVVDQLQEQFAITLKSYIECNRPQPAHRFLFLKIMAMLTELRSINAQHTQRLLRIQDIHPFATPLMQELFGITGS
Sequence of Thyrotropin-releasing hormone receptor (Homo sapiens) (P34981 whole entry, looked up): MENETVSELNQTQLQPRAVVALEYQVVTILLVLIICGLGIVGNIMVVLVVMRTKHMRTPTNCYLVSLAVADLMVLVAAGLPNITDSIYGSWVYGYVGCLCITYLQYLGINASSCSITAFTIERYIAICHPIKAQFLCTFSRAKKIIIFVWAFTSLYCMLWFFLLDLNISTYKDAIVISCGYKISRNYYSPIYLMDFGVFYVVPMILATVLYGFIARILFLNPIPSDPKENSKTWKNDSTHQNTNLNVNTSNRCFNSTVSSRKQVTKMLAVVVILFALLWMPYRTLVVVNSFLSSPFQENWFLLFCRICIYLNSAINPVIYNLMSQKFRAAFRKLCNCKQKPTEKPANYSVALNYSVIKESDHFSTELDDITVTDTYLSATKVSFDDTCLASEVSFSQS
Sequence of Voltage-gated inwardly rectifying potassium channel KCNH2 (Homo sapiens) (Q12809 whole entry, looked up): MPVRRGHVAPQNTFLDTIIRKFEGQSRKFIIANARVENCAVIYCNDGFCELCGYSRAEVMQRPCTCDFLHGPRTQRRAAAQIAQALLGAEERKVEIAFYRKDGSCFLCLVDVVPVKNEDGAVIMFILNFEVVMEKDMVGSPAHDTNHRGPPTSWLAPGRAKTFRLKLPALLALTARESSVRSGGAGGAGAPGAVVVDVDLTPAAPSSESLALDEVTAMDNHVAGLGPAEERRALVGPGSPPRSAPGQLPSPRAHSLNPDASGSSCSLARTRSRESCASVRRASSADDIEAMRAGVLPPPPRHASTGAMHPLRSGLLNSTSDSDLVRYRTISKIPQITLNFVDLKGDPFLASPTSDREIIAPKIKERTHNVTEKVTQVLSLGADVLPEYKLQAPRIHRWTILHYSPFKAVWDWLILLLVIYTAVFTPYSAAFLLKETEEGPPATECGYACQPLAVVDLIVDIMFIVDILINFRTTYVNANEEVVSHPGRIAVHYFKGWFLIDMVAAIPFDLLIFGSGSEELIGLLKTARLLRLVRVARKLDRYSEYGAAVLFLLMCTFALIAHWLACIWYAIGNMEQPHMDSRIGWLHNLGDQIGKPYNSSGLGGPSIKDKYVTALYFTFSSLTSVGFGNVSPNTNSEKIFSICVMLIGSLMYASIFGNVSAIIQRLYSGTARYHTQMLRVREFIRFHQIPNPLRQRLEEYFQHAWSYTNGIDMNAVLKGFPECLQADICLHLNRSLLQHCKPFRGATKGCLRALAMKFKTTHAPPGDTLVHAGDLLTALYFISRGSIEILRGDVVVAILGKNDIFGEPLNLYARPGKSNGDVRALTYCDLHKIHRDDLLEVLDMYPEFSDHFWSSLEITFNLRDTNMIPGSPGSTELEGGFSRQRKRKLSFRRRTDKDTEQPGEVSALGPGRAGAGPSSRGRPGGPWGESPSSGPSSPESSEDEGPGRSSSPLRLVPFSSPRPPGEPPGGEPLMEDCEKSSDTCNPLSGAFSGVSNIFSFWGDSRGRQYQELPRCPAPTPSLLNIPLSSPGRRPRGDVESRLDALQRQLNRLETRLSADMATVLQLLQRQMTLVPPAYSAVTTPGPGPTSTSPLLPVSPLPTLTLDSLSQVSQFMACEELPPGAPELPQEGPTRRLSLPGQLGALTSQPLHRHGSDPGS
Sequence of Cytochrome P450 3A4 (Homo sapiens) (P08684 whole entry, looked up): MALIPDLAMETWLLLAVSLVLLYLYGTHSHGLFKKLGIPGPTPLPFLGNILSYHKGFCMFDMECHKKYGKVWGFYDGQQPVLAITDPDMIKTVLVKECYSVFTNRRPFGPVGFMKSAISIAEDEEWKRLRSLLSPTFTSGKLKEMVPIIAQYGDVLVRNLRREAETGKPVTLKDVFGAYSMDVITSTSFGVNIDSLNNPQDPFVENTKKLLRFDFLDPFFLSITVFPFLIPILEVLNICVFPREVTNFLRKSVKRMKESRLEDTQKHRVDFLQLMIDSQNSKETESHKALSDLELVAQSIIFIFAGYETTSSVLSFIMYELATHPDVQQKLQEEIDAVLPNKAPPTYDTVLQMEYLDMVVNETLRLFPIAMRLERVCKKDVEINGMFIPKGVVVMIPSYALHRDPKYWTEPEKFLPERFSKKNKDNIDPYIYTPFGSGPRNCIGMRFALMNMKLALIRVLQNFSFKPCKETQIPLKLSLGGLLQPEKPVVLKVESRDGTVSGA
Sequence of Cytochrome P450 2D6 (Homo sapiens) (P10635 whole entry, looked up): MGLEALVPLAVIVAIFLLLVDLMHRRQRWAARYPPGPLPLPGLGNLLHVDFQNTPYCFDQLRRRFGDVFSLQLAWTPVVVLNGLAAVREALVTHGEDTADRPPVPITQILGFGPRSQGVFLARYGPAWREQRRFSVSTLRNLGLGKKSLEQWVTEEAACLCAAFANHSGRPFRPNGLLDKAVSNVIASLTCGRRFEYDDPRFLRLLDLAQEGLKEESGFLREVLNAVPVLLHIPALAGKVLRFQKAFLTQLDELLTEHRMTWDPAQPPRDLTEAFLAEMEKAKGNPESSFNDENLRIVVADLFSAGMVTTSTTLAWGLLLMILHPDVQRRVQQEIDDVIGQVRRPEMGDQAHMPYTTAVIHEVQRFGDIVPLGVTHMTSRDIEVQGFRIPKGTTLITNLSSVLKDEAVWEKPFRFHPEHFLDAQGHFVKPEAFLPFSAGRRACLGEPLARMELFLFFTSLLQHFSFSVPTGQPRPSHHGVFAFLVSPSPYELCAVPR
Sequence of Cytochrome P450 2C9 (Homo sapiens) (P11712 whole entry, looked up): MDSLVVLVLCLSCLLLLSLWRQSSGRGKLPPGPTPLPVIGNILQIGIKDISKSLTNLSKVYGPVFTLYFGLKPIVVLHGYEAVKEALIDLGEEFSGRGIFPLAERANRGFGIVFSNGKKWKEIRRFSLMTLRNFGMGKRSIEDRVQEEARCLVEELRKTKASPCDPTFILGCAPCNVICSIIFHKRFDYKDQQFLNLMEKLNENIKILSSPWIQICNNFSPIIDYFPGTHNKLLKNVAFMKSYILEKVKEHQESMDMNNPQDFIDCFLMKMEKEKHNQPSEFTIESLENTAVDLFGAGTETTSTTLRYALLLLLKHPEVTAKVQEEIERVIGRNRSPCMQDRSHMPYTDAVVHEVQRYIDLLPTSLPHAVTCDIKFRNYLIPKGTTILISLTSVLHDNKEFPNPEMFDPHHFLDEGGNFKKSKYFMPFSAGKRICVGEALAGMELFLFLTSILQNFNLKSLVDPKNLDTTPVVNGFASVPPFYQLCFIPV
Sequence of Cytochrome P450 1A2 (Homo sapiens) (P05177 whole entry, looked up): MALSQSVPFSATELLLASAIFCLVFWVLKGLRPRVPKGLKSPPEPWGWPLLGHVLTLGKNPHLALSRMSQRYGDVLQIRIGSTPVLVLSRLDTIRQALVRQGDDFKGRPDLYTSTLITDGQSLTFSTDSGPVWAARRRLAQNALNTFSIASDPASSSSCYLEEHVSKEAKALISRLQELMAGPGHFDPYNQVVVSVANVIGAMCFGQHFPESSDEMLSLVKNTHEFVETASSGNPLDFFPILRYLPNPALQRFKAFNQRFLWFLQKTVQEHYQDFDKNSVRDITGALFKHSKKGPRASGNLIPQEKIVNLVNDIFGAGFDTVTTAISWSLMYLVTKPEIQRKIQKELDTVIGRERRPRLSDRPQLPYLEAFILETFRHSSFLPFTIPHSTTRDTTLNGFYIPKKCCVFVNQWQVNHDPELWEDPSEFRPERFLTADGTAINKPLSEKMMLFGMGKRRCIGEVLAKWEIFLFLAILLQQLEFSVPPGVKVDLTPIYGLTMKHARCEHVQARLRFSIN
Sequence of Cytochrome P450 2C19 (Homo sapiens) (P33261 whole entry, looked up): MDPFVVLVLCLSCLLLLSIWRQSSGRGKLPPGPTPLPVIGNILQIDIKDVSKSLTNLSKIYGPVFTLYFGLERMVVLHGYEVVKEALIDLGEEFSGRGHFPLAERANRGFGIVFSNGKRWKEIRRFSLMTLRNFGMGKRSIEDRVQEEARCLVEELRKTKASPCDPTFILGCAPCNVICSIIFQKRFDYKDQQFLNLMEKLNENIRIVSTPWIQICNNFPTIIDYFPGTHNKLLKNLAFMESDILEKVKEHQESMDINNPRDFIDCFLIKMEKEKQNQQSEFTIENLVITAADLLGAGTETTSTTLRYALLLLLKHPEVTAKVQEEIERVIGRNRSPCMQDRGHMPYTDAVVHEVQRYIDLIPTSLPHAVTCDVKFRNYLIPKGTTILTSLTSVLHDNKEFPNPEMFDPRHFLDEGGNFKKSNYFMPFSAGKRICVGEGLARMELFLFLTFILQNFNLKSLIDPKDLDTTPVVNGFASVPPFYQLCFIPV
Sequence of Nuclear receptor subfamily 1 group I member 2 (Rattus norvegicus) (Q9R1A7 whole entry, looked up): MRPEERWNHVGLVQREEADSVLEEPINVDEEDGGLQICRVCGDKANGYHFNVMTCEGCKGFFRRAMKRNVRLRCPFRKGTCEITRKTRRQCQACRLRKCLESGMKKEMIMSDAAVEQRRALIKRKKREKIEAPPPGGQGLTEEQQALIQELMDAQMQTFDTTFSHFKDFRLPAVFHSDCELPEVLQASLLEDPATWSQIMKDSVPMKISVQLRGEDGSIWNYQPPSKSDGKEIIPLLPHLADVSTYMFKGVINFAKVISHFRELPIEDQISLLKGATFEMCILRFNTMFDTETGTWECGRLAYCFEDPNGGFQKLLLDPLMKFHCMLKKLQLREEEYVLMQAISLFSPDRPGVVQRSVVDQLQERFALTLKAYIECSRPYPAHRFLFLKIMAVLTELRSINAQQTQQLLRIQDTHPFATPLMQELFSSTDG

Consider `CC(C)(O)c1ccc(C(C)(C)O)cc1`, for which the outcome in assay [1], in assay [2], in [4] and in [5] was inactive. In addition, the Potency entry in [3], in [6], in assay [7], in assay [8], in assay [9] and in [10] was “inactive” each time.

Turning to `Nc1nc(Cl)cc(Cl)n1`, the call in assay [11], in assay [1], in [2], in assay [4] and in assay [5] was inactive. Moreover, the Potency result in [12], in assay [7], in assay [13], in assay [8] and in assay [10] was “inactive” each time.

For `C/C=C(\C)C=O`, the molecule was called inactive in assay [11], in assay [1], in [4] and in assay [5]. Besides, the Potency result in assay [12], in assay [3], in assay [7], in assay [8], in [10] and in assay [14] was “inactive” each time. In addition, in assay [9], the Potency is 63.6 µM (active).

Take `CCN1CCN(C(=O)N[C@@H](C(=O)N[C@@H]2C(=O)N3C(C(=O)O)=C(CSc4nnnn4C)CS[C@H]23)c2ccc(O)cc2)C(=O)C1=O`: the molecule was called inactive in assay [11], in [1], in [4], in assay [5], in assay [16] and in [17]. For the same molecule, the Potency entry in assay [12], in assay [3], in [6], in assay [7], in [13] and in assay [8] was “inactive” each time. In addition, the Potency result in assay [9] and in assay [10] was “inactive” in each case. Also, the max activation in assay [15] is -3.62%.

For `Clc1cc(Cl)c(Cl)c(Cl)c1Cl`, the outcome in [11], in assay [1], in assay [2] and in [4] was inactive. The Potency entry in [12], in assay [3], in [6], in assay [7], in [13] and in [8] was “inactive” each time. The Potency entry in assay [9] and in assay [10] was “inactive” in each case.

For the molecule `O=c1[nH]c(=O)c2cn[nH]c2[nH]1`, the result in assay [11], in assay [2], in [4] and in assay [5] was inactive. The Potency result in [12], in assay [3], in [7], in [13], in [8] and in assay [9] was “inactive” throughout. For the same molecule, the Potency result in assay [10] and in assay [14] was “inactive” in each case.

Turning to `CCCCCCCOC(C)=O`, the result in assay [11], in assay [1], in [2], in assay [4] and in assay [5] was inactive. For the same molecule, the Potency result in assay [12], in assay [3], in assay [6], in [7], in assay [13] and in assay [8] was “inactive” in each case. Also, the Potency entry in [9], in [10] and in [14] was “inactive” in each case.

As for `CCOC(=O)CN1CCCC1=O`, the molecule was called inactive in assay [11], in [1], in assay [2], in assay [4] and in assay [5]. Besides, the Potency result in [12], in [3], in [7], in assay [8], in [9] and in assay [10] was “inactive” each time. Besides, the Potency entry in [14] was “inactive”.

On to `O=C(O)COc1ccc2ccccc2c1`, for which the call in assay [11], in assay [1], in assay [2], in [4] and in [5] was inactive. For the same molecule, the Potency entry in assay [12], in assay [6], in assay [7], in assay [13], in [9] and in assay [10] was “inactive” in each case. Further, the Potency entry in assay [14] was “inactive”.

The record behind these values is PubChem BioAssay (Tox21).
